Screening results from PubChem BioAssay.
The list is not random: actives were taken first. Their share in the collection is about 5.8%.
RORgamma inh: ROR gamma (mouse) transcription inhibition. P51450. Potency, µM (titrated, usually from 53.6 µM), for inactives: at the highest dose activity change, negative = inhibition, usual class: inhibitors. 5.4% of 310,000 active. Drosophila S2 Gal4-RORgamma UAS-luciferase reporter, 20 h; also: potency is read from the fitted curve at half-maximal effect; % is scaled to controls: 0 for no effect and ±100 for the full control effect; nearly all actives have a fitted effect of over 60% in size
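ROR gamma transcriptional activity was tracked as Gal4-UAS luciferase output in stably transfected Drosophila Schneider cells, with compound added 1 hr before 700 uM copper sulfate induction and a 20 hr ambient-temperature incubation.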
Gal4-VP16 FLuc: Gal4-VP16 reporter inhibition counter-screen; AID 2546; Potency, µM (titrated, usually from 53.6 µM), for inactives: top-dose activity, negative = inhibition, hits mostly inhibitors; 3.5% of 310,000 active; Drosophila S2 Gal4-VP16 UAS-luciferase, luminescence, 20 h;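 also: Gal4-VP16 expression switched on by copper sulfate through the metallothionein promoter; potency is read from the fitted curve at half-maximal effect; % is scaled to controls: 0 for no effect and ±100 for the full control effect; nearly all actives have a fitted effect of over 50% in size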
TRPV1 agonist: activates the human vanilloid receptor TRPV1 | 0.19% of 320,000 active | activation, % at 8.33 µM | TRPV1-expressing cells, Fluo-8 calcium influx, agonist mode | Q8NER1; in the data active = activation above about 80%; inconclusive = between about 30% and that limit; also: 0% is about no effect
Target sequence (Q8NER1 whole entry, looked up): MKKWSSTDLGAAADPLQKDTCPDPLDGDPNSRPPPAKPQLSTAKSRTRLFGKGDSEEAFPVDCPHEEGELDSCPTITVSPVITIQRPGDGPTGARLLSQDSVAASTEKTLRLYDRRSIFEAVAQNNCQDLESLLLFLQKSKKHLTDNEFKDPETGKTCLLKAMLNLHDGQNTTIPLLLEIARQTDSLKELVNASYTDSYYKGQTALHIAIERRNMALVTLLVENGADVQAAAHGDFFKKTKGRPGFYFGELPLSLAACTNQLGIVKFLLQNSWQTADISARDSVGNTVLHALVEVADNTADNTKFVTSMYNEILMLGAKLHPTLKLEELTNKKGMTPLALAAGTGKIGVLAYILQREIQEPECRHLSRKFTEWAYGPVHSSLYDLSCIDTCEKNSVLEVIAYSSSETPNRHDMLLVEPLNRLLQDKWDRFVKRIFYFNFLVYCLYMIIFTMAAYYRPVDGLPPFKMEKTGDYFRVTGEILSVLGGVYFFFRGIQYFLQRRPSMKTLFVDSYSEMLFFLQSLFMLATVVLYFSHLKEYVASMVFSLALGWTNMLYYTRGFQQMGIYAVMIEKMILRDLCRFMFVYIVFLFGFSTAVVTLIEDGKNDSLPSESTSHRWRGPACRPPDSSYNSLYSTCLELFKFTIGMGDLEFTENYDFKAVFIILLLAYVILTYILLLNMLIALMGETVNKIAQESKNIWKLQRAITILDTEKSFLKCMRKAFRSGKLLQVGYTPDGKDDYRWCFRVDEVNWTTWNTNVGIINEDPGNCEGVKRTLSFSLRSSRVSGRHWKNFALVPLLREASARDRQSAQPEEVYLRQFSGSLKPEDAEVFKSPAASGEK
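Fluo-8 calcium influx in TRPV1-expressing cells, kinetic read (ex 480/em 520 nm). Compound added and read 3 min for agonist activity, followed by capsaicin at EC20 final and 2 min further read for enhancement.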
uPA generation: cell surface uPA generation inhibition. 0.31% of 330,000 active. Potency, µM (series often up to 38.3 µM), for the others: at the top dose activity change, negative = inhibition, most hits filed as inhibitors. cell surface uPA generation assay, qHTS. AID 540303; active = well fitted inhibition curve with a large enough effect; inconclusive = small, poorly fitted or top-dose-only effect; inactive = no such curve, though single readings can be large or run the other way; tested in mouse RAW 264.7 cells; also: potency is read from the fitted curve at half-maximal effect; % is scaled to controls: 0 for no effect and ±100 for the full control effect; nearly all actives have a fitted effect of over 55% in size
TRPV1 potentiator: potentiators of human vanilloid receptor 1 (TRPV1); TRPV1-expressing cells, Fluo-8 calcium influx, capsaicin EC20 potentiation; potentiation, % at 8.33 µM; 0.02% of 320,000 active; in the data active = potentiation above about 80%; inconclusive = between about 30% and that limit; also: 0% is about no effect
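TRPV1-expressing cells were cultured overnight at 35.5C and loaded with Fluo-8 calcium dye for 40 to 90 min at room temperature. After a 10 s baseline, compound was added and calcium influx was read kinetically for 3 min (ex 480/em 520 nm).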
* marks the source's active call; other numbers are inactive results; ? = inconclusive; nt = not tested or not shown; [ ] = dose if it differs, or a comment. Unless noted, calls follow the shape of the dose curve; as a rule, active = well fitted curve in the direction sought with a large enough effect; inconclusive = small, poorly fitted or top-dose-only effect, or another doubt; inactive = no such curve, though single readings can be large; an effect the other way counts as inactive or inconclusive.

SMILES | RORgamma inh | Gal4-VP16 FLuc | TRPV1 agonist | uPA generation | TRPV1 potentiator
CN(C)c1nc(NCc2ccccc2)nc(N/N=C/c2ccc3c(c2)OCO3)n1 | 7.9µM* | ? | ? | 1% | -3
Fc1ccc(-c2cc(-c3ccccc3)nc(-n3cccn3)n2)cc1 | 1µM* | ? | ? | -6% | 5
N#C/C(=C\c1ccc([N+](=O)[O-])cc1)c1ccccn1 | -10% | 6% | 12 | nt | -5
CC(=O)Nc1ccn(C2OC(C(COC(C)=O)NC(=O)C(Cc3ccccc3)NC(=O)OC(C)(C)C)C(OC(C)=O)C2OC(C)=O)c(=O)n1 (stereo unspecified) | 3% | 1% | nt | nt | nt
Cc1cc(Cl)ccc1NC(=S)NCC(O)c1ccccc1 (stereo unspecified) | ? | ? | 3 | 7% | -3
Cn1nc(-c2ccc(Cl)cc2)c2cc(C(=O)N3CCN(c4ccccn4)CC3)sc21 | 18% | 13µM* | 5 | 3% | 7
CNC(=S)N1N=C(c2ccc(C)cc2)CC1c1ccc(OC)cc1 (stereo unspecified) | 11µM* | -29% | 1 | -7% | 17
S=c1nc[nH]c2c1cnn2Cc1ccccc1 | 22µM* | ? | -3 | 3% | ?
Clc1cccc(-c2nc(-c3ccccn3)no2)c1 | 5µM* | 8.9µM* | 20 | -11% | -10
O=C(Nc1cccc(Cl)c1)c1ccc(F)c(S(=O)(=O)NCc2cccs2)c1 | 15% | 20µM* | 1 | -10% | 1
COc1ccc(CNC(=O)C(C)c2ccc([N+](=O)[O-])cc2)cc1 (stereo unspecified) | 14% | 1% | 80* | 4% | -21
Oc1ccc(N=Nc2ccc3ccccc3c2)cc1 | 6.3µM* | ? | -2 | ? | 0
Cc1cc(-c2ccc(N3CCOCC3)cc2)nc2ccccc12 | 29% | -11% | 3 | -5% | 15
Cc1cc(OC(F)F)ccc1NC(=S)NCCc1ccccc1 | 7.9µM* | 10µM* | 14 | 0% | -26
Cc1ccccc1Sc1ncnc2onc(C)c12 | 7.1µM* | ? | 1 | -16% | 23
Cc1oc(C)c(S(=O)(=O)NCc2cccs2)c1C(=O)O | -1% | -3% | 0 | -9% | 7
CN(C)c1ccc(N2C(=O)CC(Sc3ccccc3C(=O)O)C2=O)cc1 (stereo unspecified) | ? | 16µM* | -1 | -3% | -4
CCOc1ccc(C(=O)Nc2nc3ccccc3[nH]2)cc1OCC | 1.4µM* | 16µM* | -8 | -26% | 21
Cc1cncc(C(=O)O)[n+]1[O-] | -3% | -5% | nt | nt | nt
O=C(NNC(=O)C(c1ccccc1)c1ccccc1)c1ccccn1 | 5.6µM* | ? | 0 | 0% | 16
CCOc1nsc(OCC)n1 | 2% | -5% | -11 | 3% | ?
O=C(Nc1ccccc1O)/C(=C\c1ccccc1)NC(=O)c1ccccc1 | 17% | 1%[10 µM] | -1 | 3% | 8
Cc1cccc(NC(=S)NC2CCCCC2)n1 | 1µM* | 4.5µM* | 19 | 0% | 16
CCN1CCCc2cc(CN(CCN3CCOCC3)C(=S)Nc3cccc(C)c3)ccc21 | 6.3µM* | -2%[10 µM] | 18 | -3% | 3
Cc1cc2nn(-c3ccccc3)nc2cc1NC(=O)c1cccs1 | -7% | -3% | 20 | -9% | -4
SMILES | RORgamma inh | Gal4-VP16 FLuc | TRPV1 agonist | uPA generation | TRPV1 potentiator
COc1cc2oc(=O)cc(-c3ccc(-c4ccc(NC(C)=O)cc4)cc3)c2c(OC)c1OC | 3% | -4% | nt | nt | nt
CC[C@](N)(CCC(=O)O)C(=O)O | -24% | ? | nt | nt | nt
CN(CC(=O)Nc1ccccc1C(F)(F)F)C(=O)c1cc2c(s1)CCCCC2 | nt | nt | -2 | 1% | 3
COC(=O)c1ccc(-n2cc(-c3ccc(OC)cc3)[nH]c2=S)cc1 | 3.2µM* | ? | -1 | 12% | 0
CC1CN(C(=S)NC(=O)c2ccco2)CC(C)O1 (stereo unspecified) | 4µM* | 20µM* | -5 | 1% | -5
O=C(CCCCn1ccc(=O)[nH]c1=O)Nc1ccc(C(=O)O)c(O)c1 | nt | nt | nt | 0% | nt
Cc1cccc2sc(NNC(=O)c3ccc(S(=O)(=O)N4CCCC(C)C4)cc3)nc12 (stereo unspecified) | 3.5µM* | 3.2µM* | 15 | 8.9µM* | -1
CC(=O)c1c(N2CCN(C)CC2)[nH]c(-c2ccccc2)nc1=S | 10µM* | -20% | -1 | -8% | -3
Cc1c(Cl)cccc1NC(CC(=O)c1ccccc1)C(=O)O (stereo unspecified) | 7.9µM* | 6.3µM* | -1 | -18% | 7
COc1cc(C(=O)NC(=S)Nc2ccc3c(c2)OCO3)cc(OC)c1OC | 14µM* | ? | -2 | -9% | 4
COc1cc(/C=C/C(=O)c2ccc3c(c2)OCCO3)cc(OC)c1OC | ? | ? | -3 | ? | 13
COc1cnc(-c2ccccn2)nc1Oc1ccccc1Cl | 2.2µM* | 13µM* | 0 | -1% | 15
CC(=O)N1c2ccc(S(=O)(=O)N3CCC(C(=O)Nc4cccc(C)c4)CC3)cc2CC1C (stereo unspecified) | 43% | ? | 0 | -6% | 12
O=C1NC(=S)N(C(=O)c2ccc(F)cc2)/C1=C/c1cccnc1 | -11% | 1% | 4 | -11% | -3
S=c1[nH]nc(-c2ccccc2)n1Cc1ccccc1 | 2.5µM* | 14µM* | 1 | 0% | ?
CCCCNc1cc(C)nc(NCc2ccccc2)n1 | ? | 7.1µM* | 2 | -14% | -13
C=CCn1c(SCC(=O)NC(=O)Cc2ccccc2)nnc1-c1ccccc1F | nt | nt | nt | 3% | nt
Cc1ccc(-c2cc(C(=O)N3CCOCC3)no2)cc1 | 7.9µM* | 14µM* | ? | -11% | -5
C=CCOCC/C=C1/c2ccccc2C(OC)C1C (stereo unspecified) | 3%[10 µM] | 0%[10 µM] | nt | nt | nt
O=C(C[n+]1cc(-c2ccc(Cl)cc2)n2c1CCCCC2)c1ccccc1 | -14% | -3% | 0 | -4% | -10
COc1cccc(Oc2ccc(S(=O)(=O)N3CCOCC3)cc2[N+](=O)[O-])c1 | nt | nt | nt | -4% | nt
Nc1cc(S(=O)(=O)Nc2ccc(Cl)cc2)ccc1N1CCOCC1 | 4% | 16µM* | 6 | 1% | -5
CNC(=O)c1[nH]cnc1C(=O)N[C@@H](Cc1ccccc1)C(=O)OCc1ccccc1 | 18µM* | ? | ? | 0% | 20
Cc1ccc(S(=O)(=O)/N=C2/C=C(Sc3ncn[nH]3)C(=O)c3ccccc32)cc1 | 3.5µM* | 3.5µM* | 1 | -5% | 7
O=C(CCC(=O)NNC(=S)Nc1ccccc1)NCc1ccccc1 | 10µM* | ? | 1 | nt | -1
CCOC(=O)[C@@H]1[C@H]2COc3ccc(Br)cc3[C@@H]2N2C(=O)N(c3cccc(F)c3)C(=O)[C@@]12C | 18µM* | 4% | 5 | 7% | -16
CC(C)CC1NC(=O)N(CC(=O)Nc2ccc(OC(F)F)cc2)C1=O (stereo unspecified) | nt | nt | -1 | 3% | 20
